Compounds without any hit were thinned out: in the full panel of roughly 83,000, 20% have a hit.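 Results are percent growth after 48 hours of single-concentration exposure. 100 means growth as in untreated cells, lower positive values show inhibition; negative values down to -100 show cell death.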 Unmarked numbers belong to inactive results. Calls of active or inactive are those of the source. The calls were made as follows: active = growth percent below 10; inactive = the rest.
Key:
Assay in all cases: NCI-60 one-dose screen, 48 h (100 = growth as untreated, 0 = no growth, -100 = all killed)
Settings in all cases: 10 µM unless noted
[1] = tested on: SK-MEL-2 melanoma
[2] = tested on: EKVX NSCLC
[3] = tested on: SN12C renal
[4] = tested on: UO-31 renal
[5] = tested on: TK-10 renal
[6] = tested on: ACHN renal
[7] = tested on: A498 renal
[8] = tested on: CCRF-CEM leukemia
[9] = tested on: MOLT-4 leukemia
[10] = tested on: SR leukemia
[11] = tested on: RPMI-8226 leukemia
[12] = tested on: OVCAR-8 ovarian
[13] = tested on: OVCAR-4 ovarian
[14] = tested on: SK-OV-3 ovarian
[15] = tested on: IGROV1 ovarian
[16] = tested on: OVCAR-3 ovarian
[17] = tested on: HS 578T breast
[18] = tested on: NCI/ADR-RES ovarian
[19] = tested on: OVCAR-5 ovarian
[20] = tested on: CAKI-1 renal

Row | Structure (SMILES) | growth [1] | growth [2] | growth [3] | growth [4] | growth [5] | growth [6] | growth [7] | growth [8] | growth [9] | growth [10] | growth [11] | growth [12] | growth [13] | growth [14] | growth [15] | growth [16] | growth [17] | growth [18] | growth [19] | growth [20]
1 | COC(=O)CCCCCCCCC1(C)C=CC(C(C)O)=CC1 (stereo not drawn) | 104% | 102% | 103% | 100% | 92.2% | 114% | 96.1% | 99.7% | 97.8% | 89.8% | 103% | 105% | 110% | 110% | 99.7% | 111% | 117% | 102% |  | 
2 | C=C1C(=O)O[C@H]2[C@H]1CC/C(COC(=O)CCCCCC(=O)OC/C1=C/CC[C@@]3(C)O[C@H]3[C@H]3OC(=O)C(=C)[C@@H]3CC1)=C\CC[C@@]1(C)O[C@@H]21 | 55.7% | 19.9% | 0.951% (active) | -32.1% (active) | 7.18% (active) | -25.7% (active) | 90.5% | 4.16% (active) | 0.768% (active) | 3.39% (active) | 1.08% (active) | 12.2% | 37.2% | 94.6% | 7.45% (active) | 1.8% (active) | 18.7% | 46.9% | 51.2% | 
3 | CC(=O)CCSc1ccc(OC(C)=O)cc1 | 99.5% | 105% | 101% | 87.3% | 96.3% | 103% | 95.8% | 75.3% |  | 90.1% | 92.8% | 96.6% | 107% | 101% | 114% | 104% | 106% | 106% | 111% | 
4 | C=C1C(=O)O[C@H]2[C@H]1CC/C(COC(=O)CCCc1c[nH]c3ccccc13)=C\CC[C@@]1(C)O[C@@H]21 | 88.4% | 74.3% | 54.8% | 58.5% | 94.7% | 59.5% | 103% | 1.43% (active) | 3.73% (active) | 1.59% (active) | -17.6% (active) | 66.3% | 65.8% | 98.2% | 45.8% | 28.3% | 74% | 72.2% | 94.7% | 
5 | O=C1Nc2ccccc2/C1=N/c1nc(-c2ccc(Cl)cc2)cs1 | 88.2% | 60.2% | 79.1% | 52.2% | 87.9% | 80.2% | 51% | 41% | 25% | 60.1% | 39.3% | 54.6% | 67.7% | 57.8% | 66.7% | 64.9% | 71.6% | 88.9% | 98.9% | 
6 | CN(Cc1ccccc1)c1nc(Cl)c(C2CC(c3ccc(Cl)cc3)=Cc3[nH][nH]c(=O)c32)s1 (stereo not drawn) | 99.7% | 99.6% | 89.4% |  | 99.1% | 93.5% | 111% | 106% | 96.3% | 94.2% | 92.5% | 94.5% | 116% | 101% | 88.1% | 95% | 96.4% |  | 97.5% | 86.2%
7 | CCOC(=O)c1c(C)nc2c(c1N)C(=O)C(=O)N2Cc1ccc(C(F)(F)F)cc1 | 77% | 79.5% | 74.1% | 54.1% | 107% | 69.7% | 72.6% | 39.4% | 60.1% | 23.3% | 27.2% | 63.3% | 69.3% | 82.9% | 62.5% | 18% | 65.7% | 17.7% | 91.7% | 
8 | COc1ccc2c(c1)OC13Oc4cc(OC)ccc4C=C1CCCC3=C2 | 15.7% | 39.7% | 44.1% | 36.3% | 47% | 25.3% | 69.8% | 5.97% (active) | -3.56% (active) | 4.94% (active) | -20.6% (active) | 47.7% | 55.2% | 60.1% | 41.4% | 5.62% (active) | 45% | 21.6% | 47.2% | 
9 | O=C1C(=O)c2c(nc3ncccn23)-c2ccccc21 | -58.9% (active) | -75.8% (active) | -82.3% (active) | -98.4% (active) | -52.4% (active) | -100% (active) | -95.9% (active) | -3.54% (active) | -46.6% (active) | -14.8% (active) | -25.3% (active) | -60.7% (active) | -96.2% (active) |  | -58.5% (active) | -50.2% (active) | -18.7% (active) | -32.8% (active) | -88.1% (active) | 
10 | C=C(C)[C@@H]1CC[C@]2(C(=O)O)CC[C@]3(C)[C@H](CC[C@@H]4[C@@]5(C)C[C@@H](CC#Cc6ccc(Br)cc6)C(=O)C(C)(C)[C@@H]5CC[C@]43C)[C@@H]12 | -12.6% (active) | 52.1% | 4.51% (active) | 68% | 62% | 65% | -4.41% (active) | 28.9% | 31.9% | 55.2% | 33.4% | 35.6% | 30.3% |  | 58.6% | 51.4% | 59% | 76.4% | 73.8% | 
11 | COc1ccc2c(c1)c(CC(=O)NCCOCCOCC(=O)Nc1ccc(OC)c(C(N)=O)c1O)c(C)n2C(=O)c1ccc(Cl)cc1 | 89% | 94.4% | 101% | 74.4% | 100% | 109% | 86.6% | 107% | 74.7% | 90.2% | 96.9% | 90.3% | 93.7% | 109% | 93.9% | 103% | 105% | 91.6% | 112% | 
12 | COc1ccc2nc(N=Nc3c(O)ccc4ccccc34)sc2c1 | 59.3% | 17.8% | 50.4% | 20.7% | 69.1% | 17.2% | 79% | 31.3% | 19.9% | 16.6% | 38.1% | 24.3% | 28.3% | 38.2% | 22.4% | 34.9% | 83% | 9.35% (active) | 55.3% | 
13 | CCCC1C(C(=O)OCC)=C(N)Oc2cc(O)ccc21 (stereo not drawn) | 99% | 80.6% | 103% | 70.7% | 105% | 94.1% | 109% | 99.7% |  | 90.1% | 98.5% | 107% | 89.3% | 88.3% | 76.4% | 96.6% | 101% |  | 108% | 
14 | COc1cc(CCNc2nc3cc(N)cc(N)c3nc2-c2ccccc2)cc(OC)c1 | -3.81% (active) | 57.6% | -77.7% (active) | 39% | 104% | 52.3% |  |  | -66.5% (active) |  | -39.6% (active) | -22.2% (active) | -94.9% (active) | 82.3% | 27.8% | -66.2% (active) | -70.5% (active) | 39.1% | 13.4% | 184%
15 | C=C1C(=O)O[C@H]2[C@H]1CC/C(COC(=O)/C=C/c1c[nH]c3ccccc13)=C\CC[C@@]1(C)O[C@@H]21 | -83.7% (active) | -41.4% (active) | -54% (active) | -100% (active) | -99.2% (active) | -100% (active) | -98.8% (active) | 2.46% (active) | 5.13% (active) | -19.7% (active) | -34.3% (active) | -34.4% (active) | -91.9% (active) | 50.8% | -69.7% (active) | -91.5% (active) | -6.76% (active) | -26.9% (active) | -42.1% (active) | 
16 | CC(=O)[C@@H]1CC[C@]2(C(=O)n3ccnc3)CC[C@]3(C)[C@H](CC[C@@H]4[C@@]5(C)Cc6c([nH]c7ccccc67)C(C)(C)[C@@H]5CC[C@]43C)[C@@H]12 | 91.2% | 75.2% | 94.2% | 63.6% | 102% | 83.5% | 99% | 99.5% | 74.1% | 77.7% | 72.7% | 90.7% | 85.2% | 98.3% | 42.6% | 79.5% | 87.1% | 90% |  | 
17 | O=C(OC(OC(=O)c1cc(Cl)cc(Cl)c1)c1cccc2ccccc12)c1ccccc1 (stereo not drawn) | 91.1% | 97.7% | 97.5% | 75.6% | 90.7% | 102% | 84.8% | 93.6% | 103% | 94.5% | 98% | 93.7% | 103% | 101% | 96.5% | 97.6% | 98.2% | 99.7% | 105% | 
18 | [2H]C1([2H])NC([2H])([2H])C([2H])([2H])N(c2ccc(Nc3ncc4cc(C(=O)N(C)C)n(C5CCCC5)c4n3)nc2)C1([2H])[2H] | 94.3% | 65.2% | 74.9% | 61.2% | 43% | 57.4% | 66.5% | 54.1% | 8.74% (active) | 39.8% | 34.8% | 85.2% | 92.7% | 58.3% | 73.4% | 107% | 71.2% | 104% |  | 
19 | CC(O)/C=C/C=C/C(O)CC/C=C/C(=O)NCC(C)(C)O (stereo not drawn) | 81.9% | 107% | 99.2% | 78.4% | 109% | 106% | 99.7% | 95% | 76.2% | 66.4% | 100% | 93.3% | 106% | 111% | 117% | 115% | 99.8% | 109% | 113% | 
20 | Cc1cc(C(=O)Nc2ncnc3nc[nH]c23)no1 | 131% | 103% | 93.8% | 80.5% | 118% | 99.8% | 110% | 86.4% |  | 89.6% | 95% | 102% | 114% | 97.2% | 89.6% | 108% | 95.5% | 106% | 116% | 
